From PubChem BioAssay
HP1b chromo inh – HP1-beta chromodomain-methylated histone interaction inhibition. 390,000 tested, 0.56% active. AlphaScreen HP1-beta / biotin-H3K9me3 peptide binding. AID 540317. P83916. Potency, µM (titrated, usually from 114 µM), inactives show top-dose activity change, negative = inhibition, most hits filed as inhibitors; also: nearly all actives have a fitted effect of over 70% in size
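Compound inhibition of the preformed complex between 50 nM HP1-beta and 50 nM biotinylated H3K9me3 peptide was read by AlphaScreen. Buffer was PBS pH 7.4 with 0.01% Tween-20. Incubations ran 30 min at room temperature, with 10 ug/mL donor/acceptor beads.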
GLS inhibitor – glutaminase GLS (human) inhibition | O94925 | GLS enzymatic activity, qHTS titration | Potency, µM (titrated, usually from 45.5 µM), for the others: at the top dose activity change, negative = inhibition, hits mostly inhibitors | 410,000 tested, 0.21% active; also: % is scaled to controls: 0 for no effect and ±100 for the full control effect
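Compounds were pin-transferred onto hKGA, after which L-glutamine (1 mM solution) and a detection mix of glutamate oxidase, HRP and Amplex Red were added. Initial and 30 min RT fluorescence reads were collected.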
G9a block – G9a (human) methyltransferase inhibition; Q96KQ7; G9a H3K9 monomethylation, AlphaScreen, 2 h; Potency, µM (titrated, usually from 102 µM), without a hit: at the top dose activity, negative = inhibition, most hits filed as inhibitors; 350,000 tested, 8.8% active; also: % is scaled to controls: 0 for no effect and ±100 for the full control effect; nearly all actives have a fitted effect of over 75% in size
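AlphaScreen detection with an anti-monomethyl H3K9 antibody quantified product after a 2 h room-temperature reaction containing 500 nM biotinylated H3K9 peptide, 20 µM SAM and 20 nM enzyme, which had been preincubated 15 min with compound.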
BAZ2B block – BAZ2B (human) inhibition; Q9UIF8; AlphaScreen BAZ2B-H3K14Ac peptide displacement; Potency, µM (series often up to 114 µM), for inactives: at the top dose activity change, negative = inhibition, usual class: inhibitors; 360,000 tested, 4.4% active; AID 504333; also: % is scaled to controls: 0 for no effect and ±100 for the full control effect; nearly all actives have a fitted effect of over 60% in size
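Multi-concentration screen (max 110 uM) measuring displacement of acetylated histone H3 peptide from BAZ2B by AlphaScreen, using 50 nM protein, 50 nM peptide and 10 ug/mL streptavidin donor plus Ni-chelate acceptor beads.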
JMJD2A Tudor – JMJD2A Tudor domain (human) inhibition; AlphaScreen JMJD2A-Tudor / H3K4me3 peptide binding; Potency, µM (top dose mostly 114 µM), for inactives: top-dose activity change, negative = inhibition, actives largely listed as inhibitors; 390,000 tested, 4.4% active; AID 504339; O75164; also: % is scaled to controls: 0 for no effect and ±100 for the full control effect; nearly all actives have a fitted effect of over 50% in size
Target sequence (O75164 whole entry, looked up, the tested form may be a part): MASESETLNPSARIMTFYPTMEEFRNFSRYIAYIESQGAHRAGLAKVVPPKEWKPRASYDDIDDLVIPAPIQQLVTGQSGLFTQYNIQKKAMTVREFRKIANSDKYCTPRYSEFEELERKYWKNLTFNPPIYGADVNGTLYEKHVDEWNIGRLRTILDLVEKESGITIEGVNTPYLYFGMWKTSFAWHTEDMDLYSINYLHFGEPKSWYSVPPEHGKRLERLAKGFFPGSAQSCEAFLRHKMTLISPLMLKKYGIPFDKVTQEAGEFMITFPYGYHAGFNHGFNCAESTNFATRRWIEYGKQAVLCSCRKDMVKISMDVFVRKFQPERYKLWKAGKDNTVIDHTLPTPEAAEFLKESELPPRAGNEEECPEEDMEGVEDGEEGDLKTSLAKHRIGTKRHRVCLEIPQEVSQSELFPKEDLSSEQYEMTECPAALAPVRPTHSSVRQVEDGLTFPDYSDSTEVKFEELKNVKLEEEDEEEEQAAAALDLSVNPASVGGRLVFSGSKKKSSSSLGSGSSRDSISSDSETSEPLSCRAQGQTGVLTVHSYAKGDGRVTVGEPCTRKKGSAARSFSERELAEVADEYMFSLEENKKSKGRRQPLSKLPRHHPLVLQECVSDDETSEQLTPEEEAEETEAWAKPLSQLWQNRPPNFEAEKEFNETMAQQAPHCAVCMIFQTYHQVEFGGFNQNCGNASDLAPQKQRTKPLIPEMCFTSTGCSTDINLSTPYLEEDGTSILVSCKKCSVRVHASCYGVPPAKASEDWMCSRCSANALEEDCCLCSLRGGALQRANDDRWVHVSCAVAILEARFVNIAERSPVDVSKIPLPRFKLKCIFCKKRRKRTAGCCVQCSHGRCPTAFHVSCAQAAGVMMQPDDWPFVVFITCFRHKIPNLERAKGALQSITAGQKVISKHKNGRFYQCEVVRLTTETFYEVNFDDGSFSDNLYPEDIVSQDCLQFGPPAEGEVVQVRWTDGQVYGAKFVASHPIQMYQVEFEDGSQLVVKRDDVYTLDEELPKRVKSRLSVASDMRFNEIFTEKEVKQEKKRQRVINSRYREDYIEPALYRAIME
An asterisk follows results filed as active; ! = a repeat was not active; [ ] = dose if it differs, or a comment. An excerpt weighted towards active compounds, which were near 10% of everything screened. Calls follow the shape of the dose curve; as a rule, active = well fitted curve in the direction sought with a large enough effect; inconclusive = small, poorly fitted or top-dose-only effect, or another doubt; inactive = no such curve, though single readings can be large; an effect the other way counts as inactive or inconclusive. Potency is read from the fitted curve at half-maximal effect.

`CN1CCN(Cc2nc3ccccc3c(=O)n2Cc2nc(-c3ccc4ccccc4c3)cs2)CC1` gave HP1b chromo inh inconclusive, GLS inhibitor -16%, G9a block inconclusive, BAZ2B block inconclusive and JMJD2A Tudor inconclusive.
CC(=O)Nc1ccc(C(=O)N2CCCCC2c2cc(C(=O)NCc3ccc(F)cc3)no2)cc1 (stereo unspecified) was read as GLS inhibitor 7%.
Cc1ccc(-c2csc(NC(=O)c3cccc(N4C(=O)CCC4=O)c3)n2)o1 was read as HP1b chromo inh -11%, GLS inhibitor 4%, G9a block 8.9µM*, BAZ2B block -32% and JMJD2A Tudor 79µM*.
`CSCCOC(=O)C1=C(C)Nc2ccc(C)cc2S1` gave HP1b chromo inh -67%, GLS inhibitor 8%, G9a block 25µM*, BAZ2B block 45µM* and JMJD2A Tudor 79µM*.
`COCCNC(=O)c1cc2c(=O)n3cccc(C)c3nc2n1C` gave HP1b chromo inh 38%, GLS inhibitor 0%, G9a block 28µM*, BAZ2B block 0% and JMJD2A Tudor 6%.
`CCOC(=O)C1CCCN(c2c(C(=O)c3ccc(C)cc3)cnc3ccc(OCC)cc23)C1` (stereo unspecified) gave HP1b chromo inh -17%, GLS inhibitor 1%, G9a block 1.4µM*, BAZ2B block 50µM* and JMJD2A Tudor 35µM*.
`CCc1ccccc1NC(=O)C(=O)NCC(c1cccnc1)N1CCN(c2ccccc2F)CC1` (stereo unspecified) gave HP1b chromo inh 34%, GLS inhibitor -11%, G9a block 1%[59 µM], BAZ2B block -1% and JMJD2A Tudor -2%.
For CCOc1ccc(S(=O)(=O)N2CCCCC2)cc1NC(=O)CN1C(=O)NC(C)(c2ccc(C)cc2)C1=O (stereo unspecified) the results were HP1b chromo inh 12%, GLS inhibitor 0%, G9a block inconclusive, BAZ2B block inconclusive and JMJD2A Tudor inconclusive.
S=c1[nH]nc(-c2cccc(Cl)c2)n1/N=C/c1ccco1 was read as HP1b chromo inh -18%, GLS inhibitor -11%, G9a block 3.5µM*, BAZ2B block -29% and JMJD2A Tudor 32µM*.
Screening CCC(=O)Nc1ccc2nc3c(=O)n(C)c(=O)n(C)c3nc2c1 returned HP1b chromo inh 33%, GLS inhibitor 0%, G9a block 10%[59 µM], BAZ2B block 0% and JMJD2A Tudor -6%.
Screening Cc1ccc(/C=N/n2c(-c3ccncc3)n[nH]c2=S)o1 returned HP1b chromo inh 28%, GLS inhibitor -21%, BAZ2B block inconclusive and JMJD2A Tudor 7.1µM*.
For Cc1ccc(C(=O)Nc2ncn[nH]2)cc1 the results were HP1b chromo inh 49%, GLS inhibitor -6%, G9a block inconclusive, BAZ2B block 50µM* and JMJD2A Tudor inconclusive.
For CC1=C(/C=C/C(=C/C=C/C(C)=C/C(=O)O)c2ccc(C)cc2)C(C)(C)CCC1 the results were G9a block 22µM*.
`C#CCn1cc(/C=N/NC(=O)c2cc3ccccc3o2)c2ccccc21` gave HP1b chromo inh 29%, GLS inhibitor 9%, G9a block 12%[59 µM], BAZ2B block -3% and JMJD2A Tudor -10%.
Screening CN(c1ccccc1)S(=O)(=O)c1cccc(NC(=O)CSc2ncc(C(F)(F)F)cc2Cl)c1 returned HP1b chromo inh 24%, GLS inhibitor 13%, G9a block -17%[59 µM], BAZ2B block 35% and JMJD2A Tudor -23%.
COc1cc(NC(=O)CCn2nc(C)c(S(=O)(=O)N3CCCCC3)c2C)cc(OC)c1OC was read as HP1b chromo inh 27%, GLS inhibitor 12%, G9a block 12%[12.7 µM], BAZ2B block -2% and JMJD2A Tudor 7%.
For CC(=O)N1CCc2cc(Br)cc(S(=O)(=O)CCC(=O)N3CCN(c4ccccc4Cl)CC3)c21 the results were HP1b chromo inh 23%, GLS inhibitor -1%, G9a block 13%[59 µM], BAZ2B block 14% and JMJD2A Tudor -30%.
Screening Cc1cc(=O)n(CC(=O)NC(C)c2ccccc2)c2c1c(C)nn2C (stereo unspecified) returned HP1b chromo inh inconclusive, GLS inhibitor inconclusive, G9a block 0%[59 µM], BAZ2B block inconclusive and JMJD2A Tudor inconclusive.
For O=C(Nc1ccc(F)cc1F)c1ccc2c(c1)CCN2S(=O)(=O)c1ccc(Cl)cc1 the results were HP1b chromo inh 12%, GLS inhibitor -6%, G9a block 0%[59 µM], BAZ2B block -2% and JMJD2A Tudor -13%.
Screening CCC(c1nnnn1Cc1ccc(OC)cc1)N1CCN(c2ccc(OC)cc2)CC1 (stereo unspecified) returned HP1b chromo inh inconclusive, GLS inhibitor inconclusive, BAZ2B block 35µM* and JMJD2A Tudor inconclusive.
For CN(Cc1ccccc1)N=Nc1ccccc1 the results were GLS inhibitor 5%.
Screening O=c1[nH]n2c(=O)c3c([nH]c2c1N=Nc1cccc(Cl)c1)CCC3 returned HP1b chromo inh inconclusive, GLS inhibitor inconclusive, G9a block inconclusive, BAZ2B block 35µM* and JMJD2A Tudor 4µM*.
CC1=NS(=O)(=O)c2cc(Cl)ccc2N1 was read as HP1b chromo inh 25%, GLS inhibitor -4%, G9a block 2.8µM*!, BAZ2B block 5% and JMJD2A Tudor -6%.
COc1ccc(NS(=O)(=O)c2cc(N)ccc2N2CCCCC2)cc1 was read as HP1b chromo inh -1%, GLS inhibitor 17%, G9a block -15%[12.7 µM], BAZ2B block inconclusive and JMJD2A Tudor inconclusive.
O=C(C1CCC1)N1CCc2cc(S(=O)(=O)NCc3ccc(F)cc3)ccc21 was read as HP1b chromo inh 6%, GLS inhibitor 4%, G9a block 10%[59 µM] and JMJD2A Tudor -16%.
For COc1ccc(-c2oc3ccc(N4CCOCC4)cc3c2/C=C/c2ccc(OC)c(OC)c2)cc1 the results were HP1b chromo inh 26%, GLS inhibitor 10%, G9a block 50µM*, BAZ2B block inconclusive and JMJD2A Tudor -31%.
Screening CCc1cc2c(SCc3nc4sc(C(C)=O)c(C)c4c(=O)[nH]3)ncnc2s1 returned HP1b chromo inh 30%, GLS inhibitor -7%, G9a block 20µM*, BAZ2B block -14% and JMJD2A Tudor inconclusive.
CCc1ccccc1NC(=O)Cn1ccn(-c2cc(C)cc(C)c2)c(=O)c1=O was read as HP1b chromo inh 20%, GLS inhibitor -7%, G9a block -44%[59 µM], BAZ2B block -9% and JMJD2A Tudor -6%.
Screening CC(C)CCOP(=O)(c1ccc(N(C)C)cc1)C(O)c1ccc(N(C)C)cc1 (stereo unspecified) returned HP1b chromo inh -5%, GLS inhibitor 14%, G9a block 2.2µM*, BAZ2B block inconclusive and JMJD2A Tudor 7.1µM*.
